“And” between values parts separate entries of the source, which are not always exact repeats. Identical values can stand only once. Inconclusive results are not listed. The source made the active and inactive calls. Unless noted, the call rests on the fitted dose curve.

The nature of test [1]: Nuclear factor erythroid 2-related factor 2/antioxidant responsive element (Nrf2/ARE) small molecule agonists: qHTS cell viability counter screen in human keratinocytes (AID 1919968; active means well fitted curve in the direction sought with a large enough effect in the repeat runs; an effect the other way counts as inactive or inconclusive; further: nearly all actives have a fitted effect of over 55% in size). A digest of the protocol:
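CellTiter-Fluor fluorescence, read 1 h after reagent, gave viability in the same wells as the ARE-luciferase assay. KeratinoSens cells (1,500/well) had 23 h compound exposure at 37 C/5% CO2 following 5 h plating.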

A short description of test [2]: Nuclear factor erythroid 2-related factor 2/antioxidant responsive element (Nrf2/ARE) small molecule agonists: luciferase reporter gene qHTS assay in human keratinocytes (AID 1919969). Further: nearly all actives have a fitted effect of over 35% in size.
The target in test [3] is Gonadotropin-releasing hormone receptor (Homo sapiens) (UniProt P30968). In words: Human gonadotropin-releasing hormone receptor (GnRHR) small molecule agonists, calcium flux assay in GnRHR-HEK293 cells (AID 1920063). Further: nearly all actives have a fitted effect of over 35% in size. A digest of the protocol: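 Agonist mode: compounds at 15 concentrations, in triplicate, went onto calcium dye-loaded GnRHR-HEK293 cells. Intracellular calcium was then followed as 480/540 nm fluorescence at 1 s intervals over 3 min.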
(In general: Calcium flux is commonly read through the fluorescence of an indicator in the cells.)

Test [4] addresses KiSS-1 receptor (Homo sapiens) (UniProt Q969F8). In words: Human kisspeptin (KISS1R) small molecule agonists, calcium flux assay in KISS1R-HEK293 cells (AID 1920064; active means well fitted curve in the direction sought with a large enough effect in the repeat runs; an effect the other way counts as inactive or inconclusive). An outline of the steps: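 Agonist mode: intracellular calcium rise tracked at 1 s intervals over 3 min (480/540 nm) immediately after compound addition to dye-loaded KISS1R-HEK293 stable cells. Each compound tested at 15 concentrations in triplicate.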

The nature of test [5]: G protein-coupled receptor (GPCR) small molecule agonists, calcium flux assay: HEK293 wild type cell line counter screen (AID 1920065). An outline of the steps:
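Calcium flux counter screen: compound added in agonist mode at 15 concentrations in triplicate to dye-loaded parental HEK293 cells. Fluorescence (480/540) read kinetically for 3 min; ATP served as positive control.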

Test [6] is described as follows: p53 small molecule agonists, cell-based qHTS assay with human liver microsomes: qHTS cell viability counter screen (AID 1963579). Further: nearly all actives have a fitted effect of over 45% in size. A digest of the protocol:
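Metabolically activated exposure: compounds, human liver microsomes and NADPH (0.5 mg/mL final apiece) were added to p53RE-bla cells seeded 5 h earlier, left 16 h at 37 C, and then assessed for viability by CellTiter-Glo luminescence.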
For orientation: qHTS replaces the single test concentration by a dilution series.

A short description of test [7]: p53 small molecule agonists, cell-based qHTS assay with rat liver microsomes: qHTS cell viability counter screen (AID 1963580). Further: nearly all actives have a fitted effect of over 45% in size. A digest of the protocol: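 Cytotoxicity counter screen: intracellular ATP read by CellTiter-Glo luminescence in the p53 reporter wells. HCT-116 p53RE-bla cells were treated for 16 h at 37 C alongside rat liver microsomes and NADPH, each 0.5 mg/mL final.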

Test [8] in a line: p53 small molecule agonists, cell-based qHTS assay: qHTS cell viability counter screen (AID 1963581). Further: nearly all actives have a fitted effect of over 45% in size. A digest of the protocol:
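Counter screen read by CellTiter-Glo luminescence (ATP content, 30 min at room temperature), run in the same wells as the beta-lactamase reporter read. HCT-116 p53RE-bla cells saw compounds for 16 h at 37 C.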

Test [9] addresses 5-hydroxytryptamine receptor 2A (Homo sapiens) (UniProt P28223). As to the kind of experiment: 5-hydroxytryptamine receptor 2A (HTR2A) small molecule antagonists, cell-based qHTS assay (AID 1963586). Further: nearly all actives have a fitted effect of over 45% in size. An outline of the steps: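 CHO cells stably expressing human HTR2A were plated for 18 h at 37 C, then loaded with calcium dye for 1 h. Compounds were preincubated 5 min at room temperature before DOI (4 nM solution) was added. Kinetic fluorescence was read for 3 min.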

For test [10] the target is unchanged. In words: 5-hydroxytryptamine receptor 2A (HTR2A) small molecule agonists, cell-based qHTS assay (AID 1963587). Further: nearly all actives have a fitted effect of over 30% in size. An outline of the steps:
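Kinetic calcium-flux fluorescence (2 min, 1 sec intervals) after compound addition in agonist mode. HTR2A-CHO cells were cultured 18 h, then dye-loaded 1 h at 37 C.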

Test [11] addresses Muscarinic acetylcholine receptor M1 (Homo sapiens) (UniProt P11229). As to the kind of experiment: Cholinergic receptor muscarinic 1 (CHRM1) small molecule antagonists, cell-based qHTS assay (AID 1963588). Further: nearly all actives have a fitted effect of over 40% in size. Further: potency means the concentration at half of the fitted maximal effect. A digest of the protocol: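 Compounds were tested at 15 concentrations in three independent runs. Dye-loaded CHRM1-CHO cells were exposed 5 min at room temperature before stimulation by acetylcholine added at 50nM. Intracellular calcium was read kinetically on FDSS for 3 min.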

Test [12] shares this target. In words: Cholinergic receptor muscarinic 1 (CHRM1) small molecule agonists, cell-based qHTS assay (AID 1963589). Further: nearly all actives have a fitted effect of over 35% in size. A digest of the protocol:
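Agonist-mode calcium-flux screen: compounds at 15 concentrations, three independent runs, were pin-transferred onto dye-loaded human CHRM1-CHO cells. Fluorescence was then recorded kinetically every second over minutes.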

A short description of test [13]: cAMP Responsive Elements (CRE) small molecule agonists, cell-based qHTS assay (AID 1963590). A digest of the protocol:
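Agonist mode: compound added to CRE-bla HEK 293T cells (2,000/well, 18 h after plating) for 3 h at 37 C/5% CO2. Reporter activity detected via FRET beta-lactamase substrate, 2 h room-temperature loading.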

Test [14] is described as follows: cAMP Responsive Elements (CRE) small molecule antagonists, cell-based qHTS assay (AID 1963591; active means well fitted inhibition curve with a large enough effect in the signal ratio in the repeat runs, not every such curve was filed as active; the % refers to the signal ratio; further: potency means the concentration at half of the fitted maximal effect). A digest of the protocol:
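Antagonist mode: compounds are added alongside the adenylyl cyclase activator NKH477 (0.25 uM final) to CRE-bla HEK293T cells for 3 h. LiveBLAzer FRET substrate, 2 h at room temperature, reports bla expression.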

Test [15] has as its target Beta-2 adrenergic receptor (Homo sapiens) (UniProt P07550). As to the kind of experiment: Adrenergic beta2 receptor (ADRB2) small molecule antagonists, cell-based qHTS assay (AID 1963592). Further: series mostly up to about 92 µM; nearly all actives have a fitted effect of over 50% in size. A digest of the protocol: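 Assay format: CHO-ADRB2 cells, 18-20hr seeding at 37C/5% CO2, then compound plus 1nM isoproterenol agonist mix for 0.5hr RT. Homogeneous time-resolved fluorescence cAMP detection after 1hr, expressed as 665/615 nm ratio.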

For test [16] the target is unchanged. In words: Adrenergic beta2 receptor (ADRB2) small molecule agonists, cell-based qHTS assay (AID 1963593).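 Further: CHO cells stably overexpressing human ADRB2.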 A digest of the protocol:
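CHO cells stably over-expressing ADRB2 were plated overnight at 37C, then dosed with compounds plus a stimulation mix containing 100uM IBMX and 25uM Ro-20-1724 for 0.5hr at room temperature. cAMP was measured by HTRF competition, 1hr.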

The target of test [17] is D(2) dopamine receptor (Homo sapiens) (UniProt P14416). As to the kind of experiment: Dopamine D2 receptor (DRD2) small molecule agonists, cell-based qHTS assay (AID 1963594). Further: nearly all actives have a fitted effect of over 35% in size. An outline of the steps: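 cAMP accumulation in DRD2-HEK293 cells measured by HTRF after 1 h detection; compounds added 10 min before NKH477 (200nM […]) forskolin-analogue stimulation, 30 min at room temperature, with Ro20-1724 present at 0.1 mM final.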

For test [18] the target is unchanged. In words: Dopamine D2 receptor (DRD2) small molecule antagonists, cell-based qHTS assay (AID 1963595; active means well fitted inhibition curve with a large enough effect in the signal ratio in the repeat runs, with a control signal flat; the % refers to the signal ratio). A digest of the protocol:
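HEK293 cells stably expressing DRD2 were preincubated with 0.1 mM Ro20-1724, then with compound for 10 min at room temperature. Cells were stimulated with 200 nM NKH477 plus 12 nM quinpirole for 30 min, and cAMP was read by HTRF.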

Test [19] can be described thus: p53 small molecule agonists, cell-based qHTS assay with rat liver microsomes (AID 1963578). An outline of the steps:
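Agonist mode in p53RE-bla reporter cells, with compounds co-incubated 16 h at 37 C alongside 0.5 mg/mL rat liver microsomes and 0.5 mg/mL NADPH (final), followed by a 2 h LiveBLAzer detection step.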

Test [20] in a line: p53 small molecule agonists, cell-based qHTS assay (AID 1963582; active means well fitted activation curve with a large enough effect in the signal ratio in the repeat runs, not every such curve was filed as active; the % refers to the signal ratio). An outline of the steps:
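Read-out is beta-lactamase FRET fluorescence after 2 h at room temperature with LiveBLAzer B/G substrate. p53 response element-bla cells were treated 16 h at 37 C with compounds in DMSO, added 5 h after seeding.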

Chain of Muscarinic acetylcholine receptor M1 (Homo sapiens) (P11229 whole entry, looked up): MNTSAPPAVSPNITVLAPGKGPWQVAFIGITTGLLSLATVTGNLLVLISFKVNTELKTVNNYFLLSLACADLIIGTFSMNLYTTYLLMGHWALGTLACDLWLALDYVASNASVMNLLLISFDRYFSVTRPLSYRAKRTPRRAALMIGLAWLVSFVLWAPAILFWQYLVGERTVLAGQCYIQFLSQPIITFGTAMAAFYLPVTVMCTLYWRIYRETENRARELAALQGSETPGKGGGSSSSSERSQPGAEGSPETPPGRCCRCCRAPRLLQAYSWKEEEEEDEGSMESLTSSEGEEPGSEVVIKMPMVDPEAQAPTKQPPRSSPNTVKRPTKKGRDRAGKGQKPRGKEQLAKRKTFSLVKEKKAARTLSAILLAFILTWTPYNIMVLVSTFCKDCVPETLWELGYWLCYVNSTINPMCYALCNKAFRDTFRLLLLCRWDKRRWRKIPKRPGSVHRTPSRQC
Chain of Beta-2 adrenergic receptor (Homo sapiens) (P07550 whole entry, looked up): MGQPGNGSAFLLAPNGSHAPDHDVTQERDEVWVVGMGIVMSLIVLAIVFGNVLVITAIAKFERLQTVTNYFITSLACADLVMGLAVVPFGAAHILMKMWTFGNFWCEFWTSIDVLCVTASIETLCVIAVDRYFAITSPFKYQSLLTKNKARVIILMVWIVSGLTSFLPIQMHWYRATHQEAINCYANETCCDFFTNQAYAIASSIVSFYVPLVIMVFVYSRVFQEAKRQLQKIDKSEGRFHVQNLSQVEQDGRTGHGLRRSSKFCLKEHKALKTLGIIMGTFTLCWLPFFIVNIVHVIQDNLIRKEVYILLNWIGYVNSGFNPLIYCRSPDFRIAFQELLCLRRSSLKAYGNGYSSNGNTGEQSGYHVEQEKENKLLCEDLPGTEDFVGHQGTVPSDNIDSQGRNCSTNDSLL
Chain of Gonadotropin-releasing hormone receptor (Homo sapiens) (P30968 whole entry, looked up): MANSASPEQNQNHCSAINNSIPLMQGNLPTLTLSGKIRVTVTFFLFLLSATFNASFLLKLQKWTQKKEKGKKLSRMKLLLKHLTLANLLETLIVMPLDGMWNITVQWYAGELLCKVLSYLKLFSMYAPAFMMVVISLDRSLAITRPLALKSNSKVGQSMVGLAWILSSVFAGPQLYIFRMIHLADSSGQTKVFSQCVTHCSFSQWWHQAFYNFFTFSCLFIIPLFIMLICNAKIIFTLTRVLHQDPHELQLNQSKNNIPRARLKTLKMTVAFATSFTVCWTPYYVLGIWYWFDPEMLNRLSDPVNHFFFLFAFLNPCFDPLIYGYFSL
Chain of 5-hydroxytryptamine receptor 2A (Homo sapiens) (P28223 whole entry, looked up): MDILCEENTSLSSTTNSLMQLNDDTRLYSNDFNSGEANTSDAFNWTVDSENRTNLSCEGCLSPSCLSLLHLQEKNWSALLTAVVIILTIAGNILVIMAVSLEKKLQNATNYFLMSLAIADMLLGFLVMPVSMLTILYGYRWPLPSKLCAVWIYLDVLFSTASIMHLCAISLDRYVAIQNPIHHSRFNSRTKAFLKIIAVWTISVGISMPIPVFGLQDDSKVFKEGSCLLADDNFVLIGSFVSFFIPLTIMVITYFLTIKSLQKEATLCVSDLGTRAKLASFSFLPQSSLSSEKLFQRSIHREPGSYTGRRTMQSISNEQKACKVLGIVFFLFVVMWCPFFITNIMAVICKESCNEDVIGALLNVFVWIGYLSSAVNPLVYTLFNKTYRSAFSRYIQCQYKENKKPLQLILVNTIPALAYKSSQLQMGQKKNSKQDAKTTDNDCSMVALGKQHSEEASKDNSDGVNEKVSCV
Chain of KiSS-1 receptor (Homo sapiens) (Q969F8 whole entry, looked up): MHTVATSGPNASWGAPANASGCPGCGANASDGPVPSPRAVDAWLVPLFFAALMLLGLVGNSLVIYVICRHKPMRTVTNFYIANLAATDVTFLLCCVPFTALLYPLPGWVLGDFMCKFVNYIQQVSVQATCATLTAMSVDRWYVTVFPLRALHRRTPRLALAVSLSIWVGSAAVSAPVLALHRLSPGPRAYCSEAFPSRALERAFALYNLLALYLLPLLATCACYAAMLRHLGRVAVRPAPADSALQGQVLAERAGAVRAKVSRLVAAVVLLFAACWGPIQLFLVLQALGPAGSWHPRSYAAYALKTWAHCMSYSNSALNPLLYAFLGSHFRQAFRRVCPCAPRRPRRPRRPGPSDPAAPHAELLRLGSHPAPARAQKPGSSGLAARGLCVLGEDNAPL
Chain of D(2) dopamine receptor (Homo sapiens) (P14416 whole entry, looked up): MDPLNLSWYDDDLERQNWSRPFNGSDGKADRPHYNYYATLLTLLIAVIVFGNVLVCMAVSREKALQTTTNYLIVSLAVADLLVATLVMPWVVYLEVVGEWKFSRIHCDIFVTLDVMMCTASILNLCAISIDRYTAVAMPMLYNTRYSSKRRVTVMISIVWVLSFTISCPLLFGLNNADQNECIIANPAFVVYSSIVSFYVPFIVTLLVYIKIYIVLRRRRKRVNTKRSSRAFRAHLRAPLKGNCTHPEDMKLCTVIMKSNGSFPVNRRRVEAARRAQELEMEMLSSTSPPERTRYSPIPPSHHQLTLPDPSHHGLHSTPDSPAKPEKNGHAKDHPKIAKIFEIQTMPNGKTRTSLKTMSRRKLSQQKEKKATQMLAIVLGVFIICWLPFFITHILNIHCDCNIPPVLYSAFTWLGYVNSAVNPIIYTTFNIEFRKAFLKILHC

With `Cc1ccc([N+](=O)[O-])cc1C`, the Potency entry in test [1], in test [2], in [3], in test [4], in test [5] and in test [6] was “inactive” in each case. For the same molecule, the Potency result in test [7], in [8], in [9], in test [10], in test [11] and in test [12] was “inactive” each time. Further, the Potency result in test [13], in test [14], in [15], in test [16], in [17] and in test [18] was “inactive” in each case.

In the case of `C=C(C)C(=O)OCC1CO1` (centres undefined), the Potency entry in [1], in test [2], in test [3], in test [4], in [5] and in test [19] was “inactive” in each case. Besides, the Potency entry in test [7], in test [8], in [20], in test [9], in test [10] and in test [11] was “inactive” each time. Moreover, the Potency entry in test [12], in test [13], in test [14], in test [15], in test [16] and in test [17] was “inactive” each time. Also, in [18], the Potency result was “inactive”.

As for `CCc1cnc(C2=NC(C)(C(C)C)C(=O)N2)c(C(=O)O)c1` (centres undefined), the Potency entry in test [1], in test [2], in [3], in test [4], in test [5] and in test [6] was “inactive” each time. Also, the Potency entry in test [7], in test [8], in test [9], in test [10], in [11] and in [12] was “inactive” in each case. For the same molecule, the Potency result in test [13], in [14], in [15], in test [16], in test [17] and in test [18] was “inactive” throughout.

Consider `CCOP(=S)(OCC)Oc1ccc([N+](=O)[O-])cc1`, for which the Potency entry in test [1], in test [2], in test [3], in test [4], in test [5] and in test [6] was “inactive” each time. Besides, the Potency result in test [7], in test [8], in test [20], in test [9], in test [10] and in [14] was “inactive” in each case. Moreover, the Potency entry in test [15], in [16], in test [17] and in test [18] was “inactive” in each case. For the same molecule, the Potency in test [11] is 9.54 µM (active) and 18.3 µM (active).

With `CN(C)c1nc(=O)n(C2CCCCC2)c(=O)n1C`, the Potency entry in test [1], in test [2], in [3], in test [4], in test [5] and in [6] was “inactive” throughout. The Potency result in [7], in test [8], in test [9], in test [10], in test [11] and in test [12] was “inactive” throughout. The Potency entry in test [13], in test [14], in [15], in test [16], in [17] and in [18] was “inactive” throughout.

With `O=C(O)C1C2CCC(O2)C1C(=O)O` (centres undefined), the Potency entry in test [1], in test [2], in test [3], in test [4], in test [5] and in test [19] was “inactive” throughout. The Potency entry in [7], in test [9], in test [10], in test [11], in [13] and in test [15] was “inactive” throughout. The Potency result in test [16], in test [17] and in test [18] was “inactive” throughout. Moreover, in [14], the Potency was 27.6 µM (active) and 49.9 µM (active).

On to `CCCn1cc[n+](C)c1`, for which the Potency result in [1], in test [2], in [3], in [4], in [5] and in test [6] was “inactive” each time. The Potency entry in [7], in test [8], in [9], in [10], in test [11] and in test [12] was “inactive” each time. Also, the Potency result in [13], in test [14], in test [15], in test [16], in test [17] and in test [18] was “inactive” in each case.

Values taken from PubChem BioAssay (Tox21).
